HT1080NT lethal: qHTS for induction of synthetic lethality in tumor cells producing 2HG: qHTS for the HT-1080-NT fibrosarcoma cell line | Potency, µM (series often up to 46.1 µM), for the others: top-dose activity, negative = less viability, usual class: cytotoxic | AID 686970, 2013 | actives 1.6% (n = 360,000) | HT-1080-NT fibrosarcoma viability, CellTiter-Glo ATP luminescence, 48 h;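 further: NT is the 2HG producing partner of a matched IDH1 knockdown line; potency means the concentration at half of the fitted maximal effect; 0% = DMSO-treated cells and -100% = media-only wells without cells; nearly all actives have a fitted effect of over 55% in size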
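HT-1080-NT fibrosarcoma cells (2HG-overproducing), 750 cells/well in RPMI with 5% FBS, dosed after 2 h and incubated 48 h at 37C. CellTiter-Glo luminescence normalized to DMSO and no-cell wells; concentration-response curves fitted and classed.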
HepG2 viability: qHTS for Inhibitors of TGF-b: Cytotox Counterscreen; HepG2 CAGA-GFP viability, ATP luminescence, 18 h; Potency, µM (titrated, usually from 46.1 µM), without a hit: top-dose activity change, negative = cytotoxicity, usual class: cytotoxic; actives 0.76% (n = 410,000); further: potency means the concentration at half of the fitted maximal effect
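CellTiter-Glo luminescence gave cytotoxicity after 18 hours at 37 degrees C. The cells were HepG2 CAGA-GFP in 1% FBS DMEM, stimulated with 500 pg/mL TGF-beta after compound addition. %Activity was normalised to no-cell wells (complete cell-killing) and DMSO (no toxicity), and curves were fitted and classified.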
Giardia killer: Small Molecules that selectively kill Giardia lamblia: qHTS | Giardia lamblia trophozoite viability | activity change, % at 7.66 µM, hits read low | actives 0.15% (n = 340,000) | AID 540267, 2011; in the data active means activity change below about -80%; inconclusive means between about -30% and that limit;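 further: parasites exposed to compound for two days anaerobically before the ATP read; on the % scale 0 is the no-effect control and ±100 the full control effect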
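Compounds were tested on trophozoites seeded at 100 cells/well and held 48 hrs at 37 deg C anaerobically. An ATP-based luminescent kit measured the remaining live cells.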
HT1080 IDH1KD tx: qHTS for induction of synthetic lethality in tumor cells producing 2HG: qHTS for the HT-1080-IDH1KD cell line | HT-1080 IDH1 knockdown viability, ATP luminescence, 48 h | Potency, µM (highest dose often 46.1 µM), inactives show top-dose activity, negative = toxicity, most hits filed as cytotoxic | actives 2% (n = 360,000) | AID 686971, 2013;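 further: potency means the concentration at half of the fitted maximal effect; 0% = DMSO wells and -100% = cell-free medium wells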
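Luminescent ATP read-out (CellTiter-Glo, 10 min at room temperature) after 48 h compound exposure at 37 °C gave viability of IDH1-knockdown HT-1080 cells. Activity was normalised to DMSO and cell-free wells, then fitted as concentration-response curves.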
IL1B secr inh: qHTS for Inhibitors of Inflammasome Signaling: IL-1-beta AlphaLISA Primary Screen; AID 743279, 2014; activity change, % at 57.5 µM; actives 4.7% (n = 360,000); THP-1 LPS/ATP IL-1B secretion, AlphaLISA, 16 h; active compounds read low; in the data active means activity change below about -50%; inconclusive means mostly about -30% to -49%; further: on the % scale 0 is the no-effect control and ±100 the full control effect
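Secreted IL-1B measured by AlphaLISA bead assay after 16 h compound exposure of THP-1 cells; compounds (final up to 57.5 uM) added 1 h before LPS (250 ng/mL) and ATP (1.25 mM) stimulation; lower signal means less secretion.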
TGFb inhibitor: qHTS for Inhibitors of TGF-b; HepG2 CAGA-GFP TGF-b/SMAD3 reporter, GFP fluorescence, 18 h; TGF-beta stimulated, 500 pg/mL final; Potency, µM (series often up to 46.1 µM), without a hit: top-dose activity, negative = inhibition, hits mostly inhibitors; actives 1.2% (n = 410,000); AID 588855, 2011; further: potency means the concentration at half of the fitted maximal effect; on the % scale 0 is the no-effect control and ±100 the full control effect; nearly all actives have a fitted effect of over 65% in size
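First, reporter cells (HEPG2 CAGA-GFP) rested 2 h at 37 degrees C. Next, compounds were pinned in and TGF-beta added to 500 pg/mL final. After 18 h, GFP was imaged per cell and summed per well.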
Active calls of the source: *; ? = inconclusive; . = no result shown; [ ] = dose if it differs, or a comment. Most compounds without a hit are left out; they make up all but 6.5% or so of the library. Unless noted, the call rests on the fitted dose curve; in most records, active means well fitted curve in the direction sought with a large enough effect; inconclusive means small, poorly fitted or top-dose-only effect, or another doubt; inactive means no such curve, though single readings can be large; an effect the other way counts as inactive or inconclusive.

SMILES	HT1080NT lethal	HepG2 viability	Giardia killer	HT1080 IDH1KD tx	IL1B secr inh	TGFb inhibitor
COc1ccc2oc(=O)c(-c3csc(Nc4cccc(O)c4)n3)cc2c1	?	15%	19	?	-79*	?
O=c1[nH]c2ccccc2c(O)c1-[n+]1ccccc1	-1%	-2%	-26	-2%	13	-9%
CCCC(=O)NC(c1ccc2c(c1)OCO2)c1cc(Cl)c2cccnc2c1O (stereo not drawn)	8.2µM*	-7%	-9	3.7µM*	-82*	?
COCC(C)Nc1ncnc2c1cnn2-c1cccc(Cl)c1 (stereo not drawn)	.	-32%	.	.	.	11%
CCSc1ncc(/C=N/Nc2ccccc2)n1C	-24%	2%	5	-27%	16	6%
CCCn1cc2c(c1-c1ccc(C)cc1)c(=O)n(C)c(=O)n2C	-2%	-2%	6	-6%	8	-7%
CN1CCN(C(c2ccc(Br)cc2)c2cc(Cl)c3cccnc3c2O)CC1 (stereo not drawn)	?	-23%	-4	?	-106*	?
CC(C)C(=O)N1CCN(c2ccc(NC(=O)c3ccc4c(c3)OCCO4)cc2Cl)CC1	?	-34%	7	?	-97*	-18%
COc1ccc(/C=N\NC(=O)c2ccc([N+](=O)[O-])cc2)cc1COc1c(F)c(F)cc(F)c1F	-2%	-50%	-3	-4%	-23	0.35µM*
Cc1cc(C(=O)NNc2ccccc2F)no1	5.2µM*	-4%	-27	2.6µM*	3	6%
Cc1ccc(C)c(C(C)NC(=O)CC#N)c1 (stereo not drawn)	3%	1%	13	1%	26	5%
COC(=O)[C@@]1(Cc2ccc(F)cc2)[C@H]2c3cc(C(=O)N4CCCC4)n(CCc4ccc(OC)c(Br)c4)c3C[C@H]2CN1C(=O)c1ccccc1	9%	.	.	1%	-67*	.
CCc1ccc(-c2cc(C)no2)cc1S(=O)(=O)Nc1cc(OC)c(OC)c(OC)c1	.	-9%	.	.	.	?
CC(C)C[C@]1(c2ccccc2)ON(c2ccccc2C(F)(F)F)C1=O	-2%	5%	14	-15%	-11	0%
COc1cccc(Nc2ccc(C(=O)O)cc2N)c1	-1%	16%	-5	6%	3	7%
CNC(=O)c1ccsc1NC(=O)c1ccc2c(c1)CCCC2	-18%	-68%	-20	-9%	-55*	?
O=P(c1ccccc1)(c1ccccc1)c1nc(-c2ccc(Cl)cc2)oc1N1CCOCC1	-25%	-28%	11	-24%	-65*	?
CCOC(=O)c1ccccc1NC(=O)c1sc2nc3n(c(=O)c2c1C)CCCC3	.	-2%	.	.	.	-8%
Fc1ccc(N2CCN(c3nnnn3-c3ccccc3)CC2)cc1	-4%	-4%	29	12%	?	-14%
CCC1CN(C(=O)N2CCC(C(=O)NCCc3ccccc3Cl)CC2)c2cc(C)ccc2O1 (stereo not drawn)	.	-34%	.	.	.	11µM*
COC(C(=O)C(O)C(C)O)C1Cc2cc3cc(OC4CC(OC5CC(O)C(O)C(C)O5)C(O)C(C)O4)c(C)c(O)c3c(O)c2C(=O)C1OC1CC(OC2CC(OC3CC(C)(O)C(O)C(C)O3)C(O)C(C)O2)C(O)C(C)O1 (stereo not drawn)	.	23%	.	.	.	0.63µM*

Bioassay records: PubChem BioAssay, National Center for Advancing Translational Sciences (NCATS)
